Screens from PubChem BioAssay.
The list is not random: actives were taken first. Their share in the collection is about 19%.
Marburg entry inh: qHTS for inhibitors of binding or entry into cells for Marburg Virus; Marburg virus pseudotyped entry inhibition, cell reporter; Potency, µM (top dose mostly 37.8 µM), inactives show at the highest dose activity change, negative = inhibition, most hits filed as inhibitors; hit rate 1.8% among 300,000; calls by dose curve; tested in HEK293 cells; further: potency means the concentration at half of the fitted maximal effect; on the % scale 0 is the no-effect control and ±100 the full control effect
Pf growth 48h: Primary qHTS for delayed death inhibitors of the malarial parasite plastid, 48 hour incubation. hit rate 5.9% among 310,000. P. falciparum luciferase growth in erythrocytes, 48 h. Potency, µM (series often up to 28.7 µM), for the others: at the highest dose activity change, negative = inhibition, usual class: inhibitors; further: potency means the concentration at half of the fitted maximal effect; on the % scale 0 is the no-effect control and ±100 the full control effect
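Erythrocytes infected with P. falciparum carrying an integrated firefly luciferase reporter (2% hematocrit, 0.1% parasitemia final) were exposed to compounds in RPMI 1640 with 0.5% Albumax at 37 C, 5% CO2. Growth inhibition was scored as reduced luminescence.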
LASV entry inh: qHTS for Inhibitors of binding or entry into cells for Lassa Virus; Lassa virus pseudotype entry inhibition, cell reporter; Potency, µM (titrated, usually from 37.9 µM), for the others: at the top dose activity change, negative = inhibition, actives largely listed as inhibitors; hit rate 1.2% among 300,000; AID 540256, 2011; calls by dose curve; tested in HEK293 cells; further: potency means the concentration at half of the fitted maximal effect; on the % scale 0 is the no-effect control and ±100 the full control effect; nearly all actives have a fitted effect of over 50% in size
Cycloheximide cs: Cycloheximide Counterscreen for Small Molecule Inhibitors of Shiga Toxin; cell reporter, cycloheximide protein synthesis inhibition counterscreen; max response, %; hit rate 12% among 300,000; AID 2314, 2010; in the data active means max response mostly above about 13%, no sharp cut-off; inactive means mostly below about 14%; further: read at 38.3 µM for the half of the compounds with a filed dose; 0% is about no effect
Pf growth 96h: Primary qHTS for delayed death inhibitors of the malarial parasite plastid, 96 hour incubation; P. falciparum luciferase reporter growth, 96 h; Potency, µM (series often up to 28.7 µM), without a hit: at the top dose activity change, negative = inhibition, most hits filed as inhibitors; hit rate 6.9% among 320,000; further: potency means the concentration at half of the fitted maximal effect; on the % scale 0 is the no-effect control and ±100 the full control effect
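Luminescence readout: decreased luciferase signal marks inhibited growth of reporter-expressing P. falciparum in infected red cells (2% hematocrit, 0.05% parasitemia final), exposed to compound two generations (96 h, 37 C, 5% CO2).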
Shiga inhibitor: A qHTS for Small Molecule Inhibitors of Shiga Toxin. Vero cells, Shiga toxin protein synthesis inhibition reporter. inhibition, % at 38.7 µM. hit rate 9.2% among 290,000; in the data active means inhibition mostly above about 28%, no sharp cut-off; inactive means mostly below about 43%; further: 0% is about no effect
* marks the source's active call; other numbers are inactive results; i = inactive; ? = inconclusive; · = not tested or not shown; + = active, no number; [ ] = remark or other dose. Unless noted, the call rests on the fitted dose curve; in most records, active means well fitted inhibition curve with a large enough effect; inconclusive means small, poorly fitted or top-dose-only effect, or another doubt; inactive means no such curve, though single readings can be large or run the other way.

SMILES | Marburg entry inh | Pf growth 48h | LASV entry inh | Cycloheximide cs | Pf growth 96h | Shiga inhibitor
COc1ccc(C)cc1NC(=O)CN1CCN(S(=O)(=O)c2ccc(Br)cc2)CC1 | 1% | ? | ? | -4 | · | -21
CCOc1ccc(C(c2c(NC(=O)c3ccccc3)sc(C)c2C)N2CCN(C)CC2)cc1 (centres undefined) | ? | ? | ? | 16 | 12µM* | 31*
O=C1CC(=O)N(c2ccccc2)C(=O)N1c1ccccc1 | 15%[46.1 µM] | 30% | 20%[46.1 µM] | 17* | ? | 18
CC(C)CCn1c(SCC#N)nc2c(sc3ccccc32)c1=O | ? | ? | 7% | -3 | 19% | -5
O=C(Nc1ccccc1-c1ccccc1)c1ccc(Cl)c([N+](=O)[O-])c1 | 7.3µM* | ? | 23µM* | 11 | 6% | -1
O=C(NCc1ccccc1Cl)c1ccc2c(c1)OCO2 | · | 28% | · | 18* | -3% | 32*
C/C(=N\Nc1ccccc1[N+](=O)[O-])c1ccc(N2CCOCC2)cc1 | 14%[46.1 µM] | i | 4% | 21* | 141% | 86*
O=C(c1cccc(S(=O)(=O)N2CCCCC2)c1)N1CCN(c2ccccc2)CC1 | -16% | -5% | 15% | 12 | 24% | -2
Nc1ncnc(Nc2ccccc2Cl)n1 | · | 116% | · | 17* | 11% | 4
COc1ccc(-c2csc(NC(=O)COC(=O)Cc3ccccc3)n2)cc1OC | -1% | 13% | 4% | 1 | 54% | 12
O=C(CCC(=O)N1CCN(c2ccc(F)cc2)CC1)c1ccccc1 | 14%[46.1 µM] | 10% | 5%[46.1 µM] | 33* | 21% | 15
O=C(NCc1nc2ccccc2[nH]1)C1=C[C@H](c2ccccc2)C[C@H](OCCCCO)O1 | · | ? | · | 5 | ? | 3
CCOC(=O)CSc1nc2cc(C(=O)OC)ccc2c(=O)n1CCN1CCOCC1 | 1% | 48% | 1% | 1 | ? | -1
Cc1nn2c3c(cnc2c1-c1ccccc1)C(=O)CC(c1ccccc1)C3 (centres undefined) | -12% | ? | -2% | -2 | ? | -5
COc1cccc2oc(SC)cc(=O)c12 | · | · | · | 30 | · | +
CC1Cc2nc(SCC(=O)N3CCOCC3)n(-c3ccccc3)c(=O)c2S1 (centres undefined) | · | -5% | · | -3 | -10% | -16
CN1CCN(c2ccc(S(=O)(=O)N3CCCCC3)cc2NC(=O)COc2cccc(Cl)c2)CC1 | ? | 10µM* | ? | · | ? | ·
Cc1ccccc1N1CCN(S(=O)(=O)Cc2ccccc2)CC1 | · | 0% | · | 14 | ? | 27
Cc1onc(NC(=O)c2ccc(Cl)cc2Cl)c1Br | 2%[46.1 µM] | 150% | 24%[46.1 µM] | 42* | 132% | 72*
O=C(c1ccc2c(=O)n(Cc3ccco3)c(=S)[nH]c2c1)N1CCN(c2ccccc2)CC1 | -9% | 7% | -5% | -1 | 12µM* | -12
COC(CNC(=O)C1CCN(S(=O)(=O)c2ccc3nc4c(c(C(=O)O)c3c2)CC(C)CC4)CC1)OC (centres undefined) | · | 8% | · | -1 | ? | 1
COC(C(C)/C=C/CC(=O)OCCCc1ccccc1)C1CCCCC1 (centres undefined) | 5%[14.2 µM] | · | · | · | · | ·
COc1ccc(CCn2c(C)cc3c(c2=O)[C@H](c2ccc4c(c2)OCO4)C(C#N)=C(N)O3)cc1OC | -28% | · | · | · | · | ·
O=C(O)c1cc(N2C(=O)C=CC2=O)cc(N2C(=O)C=CC2=O)c1 | 10µM* | · | -20% | · | · | ·
O=C1c2cccc3c([N+](=O)[O-])ccc(c23)C(=O)N1CCc1ccccn1 | 2%[46.1 µM] | 10% | 15%[46.1 µM] | -2 | 24% | 1
SMILES | Marburg entry inh | Pf growth 48h | LASV entry inh | Cycloheximide cs | Pf growth 96h | Shiga inhibitor
CCc1noc(C)c1C(=O)Nc1nc(-c2ccc(F)cc2)c(C)s1 | · | -22% | · | -2 | ? | -7
CCC(=O)NC(c1ccccc1)c1c(OC(C)=O)ccc2ccccc12 (centres undefined) | -26%[46.1 µM] | ? | -10% | 1 | 10µM* | -11
O=C(N/N=C/c1ccccc1Cl)c1[nH]c2ccc(Br)cc2c1-c1ccccc1 | 2.5µM* | 4% | ? | 2 | ? | -4
O=C(NCCN1CCC(Cc2ccccc2)CC1)C1CCN(S(=O)(=O)N2CCC3(CC2)OCCO3)CC1 | ? | ? | -21% | -2 | -125% | -6
COc1ccc(-c2n(Cc3ccccc3)c3ccccc3[n+]2Cc2ccccc2)cc1 | 5.8µM* | 0.37µM* | 8.2µM* | 1 | ? | -6
COCCCn1cnnc1SCC(=O)Nc1ccc(S(=O)(=O)N2CCCC2)cc1 | 3% | · | 4% | -1 | -8% | 16
CC(=O)c1c(C)[nH]c(C(=O)CSc2nc3ccc(C)cc3[nH]2)c1C | -30% | ? | -5% | 8 | ? | 16
COc1ccccc1/C=C(/C(=O)OCC(N)=O)c1ccccc1 | -3% | 3% | -23% | -4 | 42% | -11
COc1ccc(-n2c(SCC(=O)C(C)(C)C)nc3c(sc(=S)n3-c3ccccc3)c2=O)c(OC)c1 | -22% | 2.1µM* | 9% | 4 | 0% | -5
CC(=O)NC(Cc1ccccc1)c1ccc2c(c1)OCCCO2 (centres undefined) | 13% | -7% | 22% | 11 | -14% | +
Cc1ccnc(SCC(=O)N2CCc3ccccc3C2)n1 | 14%[46.1 µM] | ? | 7%[46.1 µM] | -2 | 2% | 3
O=C1OCCC1Sc1nnc(-c2ccc(O)cc2)o1 (centres undefined) | -9% | 58% | -5% | 6 | -11% | -5
N#Cc1nc(-c2cccs2)oc1NCCN1CCOCC1 | -11% | 1% | 6% | 2 | · | -10
CN1CCN(c2ccc(NC(=O)c3ccc4c(c3)OCO4)cc2)CC1 | ? | 108% | 10% | 42* | -5%[5.75 µM] | 72*
O=C(N/N=C/c1cc(Br)ccc1O)c1ccccc1Cl | ? | ? | ? | -1 | 9.3µM* | 10
COCC(=O)n1nc(-c2ccccc2)nc1NCc1ccccc1 | ? | 3% | ? | 25* | ? | 63
C=CCn1c(=O)c2c(nc(-n3nc(C)cc3C)n2C)n(C)c1=O | · | 10µM* | · | -3 | -1% | -9
Oc1ccc(Br)cc1/C=N/NC(=S)NCCc1ccccc1 | ? | 4.7µM* | -13%[46.1 µM] | -5 | 2.3µM* | 1
Cc1ccc(C)c(OCc2cc(C(=O)NC3CCOC(C)(C)C3)no2)c1 (centres undefined) | 5% | -3% | -13% | 56* | 10µM* | 85*
COc1ccc(Nc2oc(-c3ccccc3F)nc2C#N)cc1 | 1% | 51% | -6% | 34* | -5% | 47*
CCC(=O)Nc1c(C(=O)N2CCN(c3ccccn3)CC2)cnn1-c1ccc(C)cc1 | 16% | -4% | 6% | -4 | ? | 2
COCCSc1nnc(-c2cccc(C#N)c2)n1C | 5% | 18% | -21%[14.3 µM] | -1 | · | -19
Fc1ccc(NC(=S)N2CCc3ccccc32)cc1 | · | -21% | · | 15* | ? | 41*
CCn1c(SCC(=O)Nc2sccc2C(N)=O)nnc1C1CC1 | · | 9% | · | · | 3% | ·
O=C(COc1ccc(F)cc1)N1CCCc2ccccc21 | · | -2% | · | 11 | 0% | 44
